The source of these data is PubChem BioAssay AID1456 (Vanderbilt High Throughput Screening Facility, 2008).

Screen size: about 190,000 compounds; about 4,100 (2.2%) were called active. This is one part of a sample in which actives are shown more often than they occur. Values without a mark were called inactive.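 How the source made its calls: active means thallium flux slope and its plate-corrected score both differing from the plate sample mean at a set confidence after two filtering rounds, in either direction; inactive means the rest.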

The test deals with Solute carrier family 12 member 5 (Homo sapiens) (UniProt Q9H2X9). Nature of the test: modulation of human KCC2 ion transport – cell-based, HEK293 KCC2, FluoZin-2 fluorescence, MLSMR, primary screen (AID 1456).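 Further: slope of fluorescence scaled to starting intensity during 10 to 20 s after thallium.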 As to conditions: KCC2 cells, thallium flux FluoZin-2 fluorescence; at 10 µM.
Solute carrier family 12 member 5 (Homo sapiens), sequence (Q9H2X9 whole entry, looked up): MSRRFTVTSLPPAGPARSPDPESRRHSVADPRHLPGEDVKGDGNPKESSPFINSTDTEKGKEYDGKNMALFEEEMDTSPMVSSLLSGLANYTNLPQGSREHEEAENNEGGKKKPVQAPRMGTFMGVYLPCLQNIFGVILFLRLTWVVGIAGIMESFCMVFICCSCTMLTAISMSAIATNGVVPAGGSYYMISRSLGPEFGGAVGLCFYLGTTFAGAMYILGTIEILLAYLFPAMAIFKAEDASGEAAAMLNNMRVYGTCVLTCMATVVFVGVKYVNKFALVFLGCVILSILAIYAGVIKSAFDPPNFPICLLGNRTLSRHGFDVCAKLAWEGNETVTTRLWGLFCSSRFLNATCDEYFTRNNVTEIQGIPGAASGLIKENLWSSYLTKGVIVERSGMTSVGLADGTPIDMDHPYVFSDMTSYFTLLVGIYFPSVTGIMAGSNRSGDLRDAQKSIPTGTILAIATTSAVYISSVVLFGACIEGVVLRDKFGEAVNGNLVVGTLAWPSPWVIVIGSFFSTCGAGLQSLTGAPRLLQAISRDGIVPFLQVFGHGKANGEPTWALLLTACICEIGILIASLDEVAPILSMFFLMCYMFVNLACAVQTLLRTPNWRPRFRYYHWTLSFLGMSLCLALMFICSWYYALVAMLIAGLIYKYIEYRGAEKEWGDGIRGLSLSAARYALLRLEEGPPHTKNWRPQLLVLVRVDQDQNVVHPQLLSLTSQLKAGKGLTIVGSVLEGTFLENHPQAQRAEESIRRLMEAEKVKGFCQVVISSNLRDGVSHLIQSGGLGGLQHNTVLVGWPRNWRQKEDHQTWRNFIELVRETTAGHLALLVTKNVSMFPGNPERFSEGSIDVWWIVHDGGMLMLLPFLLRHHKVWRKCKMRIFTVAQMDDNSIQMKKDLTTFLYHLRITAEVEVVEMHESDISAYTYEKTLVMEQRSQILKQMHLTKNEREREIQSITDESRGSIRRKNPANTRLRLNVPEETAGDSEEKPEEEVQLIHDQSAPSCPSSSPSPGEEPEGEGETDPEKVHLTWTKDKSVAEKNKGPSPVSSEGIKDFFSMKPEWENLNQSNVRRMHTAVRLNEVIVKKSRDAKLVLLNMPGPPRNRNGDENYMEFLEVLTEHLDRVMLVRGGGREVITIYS
For `Cc1ccc2c(C)c(C(=O)N3CCC(N4CCC(C(=O)NC5CC5)CC4)CC3)oc2c1`, the B-score of Tl+ flux slope (higher = more flux/activation; lower = inhibition) was -1.04.

Consider `Nc1ncc(-c2cc3ccccc3oc2=O)s1`, for which the B-score of Tl+ flux slope (higher = more flux/activation; lower = inhibition) is -0.488.

As for `CN(C)c1cc(-c2ccc(F)cc2)oc(=O)c1Cl`, the B-score of Tl+ flux slope (higher = more flux/activation; lower = inhibition) was 0.0271.

On to `CCN(CC)CCn1cnc2c1c(=O)n(CCOC(=O)c1cc(OC)c(OC)c(OC)c1)c(=O)n2C`, for which the B-score of Tl+ flux slope (higher = more flux/activation; lower = inhibition) is -0.175.

Consider `COc1ccc(C(=O)Nc2cccc(S(C)(=O)=O)c2)cc1`, for which the B-score of Tl+ flux slope (higher = more flux/activation; lower = inhibition) was -0.0335.

As to `Cc1ccc(-c2noc(CN3CCN(Cc4ccccc4)CC3)n2)cc1`, the B-score of Tl+ flux slope (higher = more flux/activation; lower = inhibition) is -2.45 (active).

`O=C(CN1CCN(c2ccc(Cl)cc2)CC1)NCc1cccs1`: the B-score of Tl+ flux slope (higher = more flux/activation; lower = inhibition) was -1.03.

Turning to `CC(C)CCNC(=O)C1CCC(CNc2c(N3CCC(C)CC3)c(=O)c2=O)CC1` (stereo not given), the B-score of Tl+ flux slope (higher = more flux/activation; lower = inhibition) is 0.284.

Consider `CCOC(=O)c1ccc(NC(=O)CSc2ncccn2)cc1`, for which the B-score of Tl+ flux slope (higher = more flux/activation; lower = inhibition) is 1.85.

For the molecule `O=C(Nc1ccccc1)Nc1nc2ccccc2s1`, the B-score of Tl+ flux slope (higher = more flux/activation; lower = inhibition) is 0.018.

As for `Cc1cc(C)nc(SC(C)C(=O)N/N=C/c2cccs2)n1` (stereo not given), the B-score of Tl+ flux slope (higher = more flux/activation; lower = inhibition) was 5.07 (active).

Take `O=S(=O)(NC(=S)Nc1ccccc1)c1ccc(F)cc1`: the B-score of Tl+ flux slope (higher = more flux/activation; lower = inhibition) was 0.866.

As for `Cc1ccc(C)c(NC(=S)NNC(=S)Nc2ccc(C(C)C)cc2)c1`, the B-score of Tl+ flux slope (higher = more flux/activation; lower = inhibition) is 4.26 (active).

Turning to `O=C(NNS(=O)(=O)c1ccccc1)c1cnn(-c2ccc(Cl)cc2)c1C(F)(F)F`, the B-score of Tl+ flux slope (higher = more flux/activation; lower = inhibition) is 0.887.

Take `CCO[C@H]1OC(C(=O)NCc2ccccc2)=C[C@@H](c2coc3ccccc3c2=O)[C@@H]1CCCO`: the B-score of Tl+ flux slope (higher = more flux/activation; lower = inhibition) was -2.75 (active).

Take `CCOC(=O)N/N=C/c1cccnc1`: the B-score of Tl+ flux slope (higher = more flux/activation; lower = inhibition) was 0.0775.

`Cc1ccc(S(=O)(=O)N(C)CC(=O)OCC(=O)Nc2ccccc2)cc1`: the B-score of Tl+ flux slope (higher = more flux/activation; lower = inhibition) is -1.25.

Take `Oc1c(Cl)cc(Cl)c(Cl)c1Cc1c(O)c(Cl)cc(Cl)c1Cl`: the B-score of Tl+ flux slope (higher = more flux/activation; lower = inhibition) is 19.9 (active).

`CCC(=O)NNc1cc(=O)c2c(=O)n(C)c(=O)n(C)c2[nH]1`: the B-score of Tl+ flux slope (higher = more flux/activation; lower = inhibition) is 1.26.

As to `S=c1[nH]nc2c3c4c(sc3ncn12)CCCC4`, the B-score of Tl+ flux slope (higher = more flux/activation; lower = inhibition) was 6.7 (active).

Take `N#CCSc1nc2c(c(=O)n1Cc1ccccc1)C1(CCCC1)Cc1ccccc1-2`: the B-score of Tl+ flux slope (higher = more flux/activation; lower = inhibition) was 1.45.

Take `Cc1cccc(NC(=S)NC(=O)c2ccc(Br)o2)c1`: the B-score of Tl+ flux slope (higher = more flux/activation; lower = inhibition) was 143 (active).

`CCn1c(O)c(N=NC(=O)c2cccc(S(=O)(=O)N3CCCCC3)c2)c2ccccc21`: the B-score of Tl+ flux slope (higher = more flux/activation; lower = inhibition) was -0.0952.

Regarding `O=C(CSCc1ccccc1)N1CCc2ccccc21`, the B-score of Tl+ flux slope (higher = more flux/activation; lower = inhibition) was -2.43 (active).

Turning to `Cn1nccc1NC(=O)Nc1ccc(OC(F)(F)F)cc1`, the B-score of Tl+ flux slope (higher = more flux/activation; lower = inhibition) is -0.213.

In the case of `Cc1ccc(SCc2c(C(=O)N/N=C/C3CC=CCC3)nnn2-c2nonc2N)cc1` (stereo not given), the B-score of Tl+ flux slope (higher = more flux/activation; lower = inhibition) was -0.374.

Turning to `Cc1cc(C(=O)OCC(=O)Nc2nccs2)c2ccccc2n1`, the B-score of Tl+ flux slope (higher = more flux/activation; lower = inhibition) was -0.12.

On to `O=C(Nc1nnc(C2CC2)s1)C1=NN(C2CCS(=O)(=O)C2)C(=O)CC1` (stereo not given), for which the B-score of Tl+ flux slope (higher = more flux/activation; lower = inhibition) was 0.0275.

On to `O=C(O)c1ccccc1-c1ccccc1C(=O)Nc1cccc2ccccc12`, for which the B-score of Tl+ flux slope (higher = more flux/activation; lower = inhibition) is -0.144.

For `CC(=O)N1N=C(c2ccncc2)OC1(Cc1ccccc1)Cc1ccccc1`, the B-score of Tl+ flux slope (higher = more flux/activation; lower = inhibition) was -0.683.

`CCN(CC)CCCN=C(N)N`: the B-score of Tl+ flux slope (higher = more flux/activation; lower = inhibition) was 0.285.

`O=C(COC(=O)c1ccc(Oc2ccccc2)cc1)Nc1nnc(-c2ccccc2)o1`: the B-score of Tl+ flux slope (higher = more flux/activation; lower = inhibition) was 42.1 (active).

Take `O=C(CC1SC(=Nc2ccccc2F)N(CCN2CCOCC2)C1=O)Nc1ccc(F)cc1F` (stereo not given): the B-score of Tl+ flux slope (higher = more flux/activation; lower = inhibition) was 0.206.

Regarding `CC(/C=C/c1ccco1)=N/NC(=O)C1COc2ccccc2O1` (stereo not given), the B-score of Tl+ flux slope (higher = more flux/activation; lower = inhibition) is 0.221.

As to `S=c1ccc2ccccc2[nH]1`, the B-score of Tl+ flux slope (higher = more flux/activation; lower = inhibition) was 29.1 (active).

For the molecule `COc1ccc(C(=O)NNc2cc(C)nc(NNC(=O)c3ccc(OC)cc3)n2)cc1`, the B-score of Tl+ flux slope (higher = more flux/activation; lower = inhibition) was -0.94.

As to `O=C(CN1C(=O)COc2ccccc21)Nc1ccc(F)cc1`, the B-score of Tl+ flux slope (higher = more flux/activation; lower = inhibition) was 0.048.

Take `O=C(COc1ccccc1)N1CCN=C1SCc1cccc(F)c1`: the B-score of Tl+ flux slope (higher = more flux/activation; lower = inhibition) was 0.197.

In the case of `COc1ccc(/C=N/n2nnnc2N)cc1OC`, the B-score of Tl+ flux slope (higher = more flux/activation; lower = inhibition) is 0.513.

Consider `O=C(NC(=S)N1CCN(Cc2ccccc2)CC1)c1ccccc1`, for which the B-score of Tl+ flux slope (higher = more flux/activation; lower = inhibition) was 26.6 (active).

Turning to `C=CCC1(C#N)C(=S)NC(C)=C(C(=O)OCC)C1c1ccccc1` (stereo not given), the B-score of Tl+ flux slope (higher = more flux/activation; lower = inhibition) is -0.00243.

`COc1ccc(CCNS(=O)(=O)c2cccc3cccnc23)cc1OC`: the B-score of Tl+ flux slope (higher = more flux/activation; lower = inhibition) is -0.941.

With `CS(=O)(=O)c1ccc(Cl)c(NC(=O)Nc2ccccc2)c1`, the B-score of Tl+ flux slope (higher = more flux/activation; lower = inhibition) was -0.0556.

Regarding `CCOC(=O)c1ccc(N=C2SC(C(=O)NC)CC(=O)N2CCc2ccccc2)cc1` (stereo not given), the B-score of Tl+ flux slope (higher = more flux/activation; lower = inhibition) is 0.234.

As to `O=C(Nc1ccncc1)c1cc2ccccc2o1`, the B-score of Tl+ flux slope (higher = more flux/activation; lower = inhibition) is 2.22.

As for `CC(C)Oc1ccc(Cc2n[nH]c(=S)n2Cc2ccccc2)cc1Cl`, the B-score of Tl+ flux slope (higher = more flux/activation; lower = inhibition) is 0.809.

For `CCn1c(SCC(=O)N/N=C/c2ccccc2OCC(=O)O)nnc1-c1ccc(C(C)(C)C)cc1`, the B-score of Tl+ flux slope (higher = more flux/activation; lower = inhibition) was -0.932.

As to `COc1ccccc1OCC(=O)O/N=C(\N)c1ccccn1`, the B-score of Tl+ flux slope (higher = more flux/activation; lower = inhibition) is 0.265.

As for `CC1Cc2ccccc2N1S(=O)(=O)c1ccc(Cl)nc1` (stereo not given), the B-score of Tl+ flux slope (higher = more flux/activation; lower = inhibition) was -1.44.

As to `O=C(NC1CC1)c1ccc2c(c1)NC(=O)c1ccccc1S2`, the B-score of Tl+ flux slope (higher = more flux/activation; lower = inhibition) is -0.0671.
